Assay outcomes as filed in PubChem BioAssay.
DRD3 antagonist: blocks the human D3 dopamine receptor | D3R cells, DiscoveRx beta-arrestin luminescence, antagonist mode; active compounds read low | P35462 | 2.5% of 360,000 active | AID 652054 | max response, negative = inhibition, %; in the data active = max response below about -50%; inconclusive = no clear call, values can overlap the other calls; also: % is scaled to controls: 0 for no effect and ±100 for the full control effect
Target sequence (P35462 whole entry, looked up): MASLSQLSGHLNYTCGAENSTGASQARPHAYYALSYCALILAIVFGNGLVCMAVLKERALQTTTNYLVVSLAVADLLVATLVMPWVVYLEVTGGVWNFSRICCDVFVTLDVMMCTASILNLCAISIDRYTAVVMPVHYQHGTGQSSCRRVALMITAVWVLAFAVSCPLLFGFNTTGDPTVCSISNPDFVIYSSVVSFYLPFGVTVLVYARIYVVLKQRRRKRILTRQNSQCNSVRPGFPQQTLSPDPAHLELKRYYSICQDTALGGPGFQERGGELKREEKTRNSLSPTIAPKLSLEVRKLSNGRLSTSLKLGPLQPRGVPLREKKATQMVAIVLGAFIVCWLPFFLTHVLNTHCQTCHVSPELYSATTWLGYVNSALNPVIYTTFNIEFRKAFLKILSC
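Cells expressing the human receptor were seeded at 1500 cells/well, incubated overnight at 37 degrees C in 5% CO2, then exposed to library compounds with dopamine controls for 90 minutes at 37 degrees C before luminescent detection.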
D1 PAM: enhances dopamine response at the human D1 receptor. P21728. HEK293 TREx D1 cells, calcium flux, dopamine EC20 potentiation. potentiation, % at 10 µM. 0.036% of 360,000 active; in the data active = potentiation above about 30%; also: 0% is about no effect
D1 antagonist: antagonists of human D1 dopamine receptor | activity change, negative = inhibition, % at 10 µM | HEK293 TREx D1 cells, calcium flux, dopamine EC80; active compounds read low | 3.2% of 360,000 active; in the data active = activity change below about -30%; also: % is scaled to controls: 0 for no effect and ±100 for the full control effect
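Calcium flux readout: force-coupled, inducible Hek293 Trex D1 line, cells induced overnight at 30 C with tetracycline, dye-loaded 30–90 min at RT. Antagonism scored against EC80 dopamine challenge given 180 s after compound.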
BCR signal inh: blocks chronic active B-cell receptor signaling; Potency, µM (doses to about 46.1 µM), without a hit: top-dose activity change, negative = inhibition, actives largely listed as inhibitors; 0.05% of 340,000 active; AID 493014; ABC-DLBCL IkBa-CBG/CBR reporter, luminescence ratio, 4 h; active = well fitted inhibition curve with a large enough effect in the signal ratio, with a control signal flat, not every such curve was filed as active; inconclusive = small, poorly fitted or top-dose-only effect, or effect the other way, or a change in a side signal; the % refers to the signal ratio;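 also: potency is read from the fitted curve at half-maximal effect; plate controls were basal doxycycline-induced cells for no effect and cells given 10 µM MG132 for full effect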
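Compounds up to 46 uM were incubated four hours with TMD8 cells whose green CBG68 luciferase is fused to IkappaBalpha; red CBR luminescence normalised the signal, and concentration-effect curves were fitted to fusion, red and ratio data.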
D1 agonist: activates the human D1 dopamine receptor | HEK293 T-REx D1 cells, calcium flux, agonist mode | activation, % at 2 µM | 1% of 360,000 active | AID 504660; in the data active = activation above about 30%; also: 0% is about no effect
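Inducible HEK293 T-REx D1 cells, force-coupled to calcium signalling, were plated at 4000 cells/well with tetracycline and held overnight at 30 C. After no-wash calcium dye loading, compound-evoked calcium rise over 180 s flagged agonists.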
D3 ag: D3 dopamine receptor (human) agonism. P35462. D3R DiscoveRx beta-arrestin cells, luminescence, 90 min. max activation, %. 0.58% of 410,000 active. AID 652048; in the data active = max activation above about 30%; also: 0% is about no effect
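Agonist-mode cell screen: cells plated at 1500/well and incubated overnight at 37 °C, then exposed to library compounds for 90 min at 37 °C. Detection reagent was added for 30–60 min at room temperature, and luminescence was read.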
* = called active by the depositor; ? = inconclusive; nt = no result given; ! = a repeat was not active. Most compounds without a hit are left out; they make up all but 6% or so of the library.

SMILES	DRD3 antagonist	D1 PAM	D1 antagonist	BCR signal inh	D1 agonist	D3 ag
CCCCCn1c(=O)c(C(=O)c2ccccc2)nc2ccccc21	20	-1	7	15%	3	-1
COc1ccc(CN2C(=O)COc3ccccc3C2c2nc3ccccc3[nH]2)cc1 (centres undefined)	-12	nt	nt	nt	nt	0
O=C(NCc1ccccc1)c1cc(C2CCCCN2C(=O)CCc2ccccc2)on1 (centres undefined)	5	nt	nt	nt	nt	-2
O=C1OC(CC(=O)N(Cc2nnc(-c3ccc(Cl)cc3)o2)C2CC2)c2ccccc21 (centres undefined)	-19	nt	-44*	-6%	1	-4
O=C(Nc1nnc(C2CC2)s1)c1ccc(Cl)c(S(=O)(=O)N2CCc3ccccc3C2)c1	0	-6	16	15%	3	41*
CCCCS/C(N)=N/N=C/c1cc(C)ccc1O	-55*	-3	-6	?	3	-11
CCc1ccc(Cn2nnc(C(=O)Nc3ccc(OC)cc3OC)c2N)cc1	-9	nt	14	7%	33*	0
Cc1cc(C)cc(NS(=O)(=O)c2ccc3c(c2)OCC(C(=O)N2CCCC2)O3)c1 (centres undefined)	nt	-6	-6	nt	4	4
CCOc1ccc(-c2csc(NC(=O)CSC3=NC(=O)CN3C(C)=O)n2)c2ccccc12	-13	3	15	?	-1	-17
COc1ccc(NC2CCCN(C(=O)CCN3Cc4ccccc4C3=O)C2)cc1 (centres undefined)	-5	-3	-94*	0%	2	-3
CCc1ccc(NC(=O)c2[nH]c(C)c(C(C)=O)c2C)cc1	4	-9	-39*	0%	19	-5
COc1ccc(C(=O)N/N=C(/C)c2cccc(NC(=O)c3ccncc3)c2)cc1OC	-16	-2	3	?	3	1
O=C(OCc1cn([C@H]2CN(CC3CCCCC3)[C@@H](c3ccccc3)C[C@@H]2O)nn1)c1ccccc1	12	nt	nt	nt	nt	5
COc1ccc2c3n(nc2c1)CCN=C3c1cc(Cl)c(N)c(Cl)c1	65	-8	-36*	?	2	18
O=C(Oc1coc(CSc2ncccn2)cc1=O)c1ccco1	9	-2	-33*	7%	3	18
COc1cccc(-c2cn3c(n2)sc2cc(C(=O)NCc4cccs4)ccc23)c1	nt	-1	22	nt	-1	4
OC1(c2cccc(F)c2)CCN(Cc2ccncc2)CC1	-78*	2	-1	2%	3	-7
S=C(NCCN1CCOCC1)N/N=C/c1c2ccccc2cc2ccccc12	-13	1	-3	-10%	32*	0
Cc1ccc2nc(C(C)(C)C)c(Cc3cccc(Cl)c3)n2c1	23	nt	nt	nt	nt	2
CN[C@@H]1CCc2[nH]c3ccc(C(N)=O)cc3c2C1	nt	nt	nt	nt	nt	-21
O=C1C(Cc2ccccc2)Nc2ncnc(N3CCOCC3)c2N1Cc1ccc(Cl)cc1 (centres undefined)	-102*!	0	-21	-2%	3	-38
CCc1cccc(NC(=O)c2cc3c(=O)[nH]c4ccccc4c3n2C)c1	nt	3	34	nt	4	-24
CC1CCN(C(=O)C2CCCN(c3ncnc4c3nc3n4CCCCC3)C2)CC1 (centres undefined)	7	0	-37*	-1%	0	4
O=S(=O)(c1ccc(SCCOc2ccccc2Cl)nc1)N1CCCC1	-29	nt	10	10%	38*	-6
COc1ccc(C)cc1N(CC(=O)N1CCCCCC1)S(=O)(=O)c1ccccc1	-3	-6	24	-2%	0	3
SMILES	DRD3 antagonist	D1 PAM	D1 antagonist	BCR signal inh	D1 agonist	D3 ag
Cc1cccc(-n2ncc3c2CCCC3NC(=O)c2ccncc2)c1C (centres undefined)	-15	nt	nt	nt	nt	0
COc1ccc(NC(=O)c2ccc(NC(=O)CCS(=O)(=O)c3cccs3)cc2)cc1Cl	nt	0	-12	nt	0	26
COC(=O)[C@@]12C[C@@H](CC(=O)NCc3cccc(C(F)(F)F)c3)C(=O)N(Cc3ccccc3)C1=CCC(C)(C)C2	0	nt	nt	nt	nt	4
Cc1cccc(C(=O)NC(NCCc2ccccc2)C(Cl)(Cl)Cl)c1 (centres undefined)	11	-4	-41*	?	19	3
CCCOC(=O)c1cccc(NC(=O)c2c(-c3ccccc3Cl)noc2C)c1	nt	-2	-4	22%	14	-13
COc1cc(C(C)=O)ccc1OCC(O)CN1CCN(S(=O)(=O)c2ccccc2)CC1 (centres undefined)	-10	0	-31*	?	0	3
COc1ccc(NC(=O)c2ncn(-c3ccccc3)n2)cc1Cl	nt	6	-9	nt	4	-13
COc1cccc(N2C(=O)C(CC(=O)Nc3cccc(F)c3)N(C3CCCC3)C2=O)c1 (centres undefined)	nt	2	-2	nt	0	-16
Cc1ccc2c(c1)c(=O)c(C(=O)c1ccc3c(c1)OCO3)cn2Cc1cccc(F)c1	nt	-3	-66*	nt	2	-2
COc1ccc(CN2CCC(CNS(=O)(=O)c3cccc(C(F)(F)F)c3)CC2)cc1	?	-6	-12	?	35*	-20
CC(C)c1cc(C(=O)Nc2cccc(C(F)(F)F)c2)no1	-53*	-3	3	?	2	-4
Cc1ccc(C(=O)NCCN2CCN(C(=O)c3ccc(C)c(C)c3)CC2)cc1C	-98*	-3	5	-1%	0	-28
COc1ccc(C(CNC(=O)c2ccc(C)o2)N2CCOCC2)cc1 (centres undefined)	0	1	1	-1%	0	-6
CCOC(=O)c1c(C)[nH]c(C(=O)OC)c1CCC(=O)OC	0	-3	-36*	-25%	1	5
CCCN1C(=O)/C(=C/c2c(NCCCOCC)nc3c(C)cccn3c2=O)SC1=S	3	6	12	0%	0	0
COc1ccc(Cc2nc3c4cnn(-c5ccccc5Br)c4ncn3n2)cc1	nt	-3	-18	nt	0	9
Cc1ccc(OCC(=O)NCC2(N3CCN(C)CC3)CCCCC2)cc1C	nt	-1	1	nt	14	-25
O=C(O)CCc1ccc(-c2cccs2)n1CC(=O)Nc1ccccc1C(F)(F)F	-9	-3	-39*!	15%	2	-1
CN(Cc1ccccc1)C(=O)c1ncn(Cc2ccccc2)c1C(=O)N(C)Cc1ccccc1	47	8	nt	-4%	-1	45*
COc1cc(NC(=O)CCCN2C(=O)CCn3nc(-c4cn(C)c5ccccc45)cc32)cc(OC)c1	nt	-2	9	nt	3	-17
O=C(NCCNc1ccc([N+](=O)[O-])cc1C(F)(F)F)c1cccc(F)c1	-22	-3	-10	-2%	3	-3
COc1cccc(C(=O)NC2CC3CCCC(C2)N3Cc2ccc(F)cc2)c1 (centres undefined)	-107*	nt	nt	nt	nt	-12
O=C(NCCCN1CCCC1)C1CCN(C(=O)c2cc3sccc3n2Cc2ccc(F)cc2)CC1	-52*	-3	4	?	2	-3
